Data taken from the supplement of paper PMC12340641.
Over roughly 1,000 compounds, “relative growth in counter assay (no AraC = 100%, AraC + DMSO = 0%)” has its median near -1.1; the highest 2% begin near 20. The entries come from a sample that favours the highest values as a whole.

System: HEK293FT dCK*-only
Assay: relative growth in counter assay (no AraC = 100%, AraC + DMSO = 0%); higher = more growth rescue independent of IKZF1
Conditions: compound concentration: 5 uM; AraC concentration: 0.3 uM; overnight pretreatment + 4 days AraC
Description: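 Growth recovery screen of the molecular-glue-like (Specs) library. HEK293FT cells expressing a dCK*-IKZF1 fusion (primary) or dCK* alone (counter) were pretreated overnight with compound at 5 uM, then given 0.3 uM AraC for 4 days. Hoechst nuclei were counted by imaging. Primary: normalised to pomalidomide (100%) and DMSO (0%), mean of 2 replicates. Counter: normalised to no-AraC (100%) and AraC+DMSO (0%), single replicate.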

Row | SMILES | relative growth in counter assay
1 | CCCc1cnc(Nc2cccc(C3CCN(C(=O)C4CCCCN4CCO)CC3)n2)s1 (stereo not drawn) | -7.08%
2 | COC1CCCC(C(=O)N2CCOC(c3cccc(Nc4ncc(C)s4)n3)C2)C1 (stereo not drawn) | -9.41%
3 | Cc1csc(Nc2cccc(C3CCCN3C(=O)c3ccc4c(c3)CCCN4C)n2)n1 (stereo not drawn) | 13.3%
4 | Cc1ccccc1N1C(=O)c2ccc(Oc3ccc(N)cc3)cc2C1=O | 12.7%
5 | Cc1cc(C)nc(NS(=O)(=O)c2ccc(NS(=O)(=O)/C=C/c3ccccc3)cc2)n1 | 5.62%
6 | Cc1noc(CCC(=O)N2CCOC(c3cccc(Nc4nc(C)c(C)s4)n3)C2)n1 (stereo not drawn) | 5.54%
7 | Cc1ccc(S(=O)(=O)Nc2ccc(S(=O)(=O)Nc3nccc(C)n3)cc2)cc1 | -5.66%
8 | COc1cccc(OC)c1C(=O)N1CCOC(c2cccc(Nc3nc(C)cs3)n2)C1 (stereo not drawn) | 10.3%
9 | O=C(O)CCOCCOCCOCCOCCNc1ccc2c(c1)C(=O)N(C1CCC(=O)NC1=O)C2=O (stereo not drawn) | 9.95%
10 | COc1cccc(CC(=O)N2CCC(c3cccc(Nc4nc(C)c(C)s4)n3)CC2)c1 | 2.52%
11 | CCCc1cnc(Nc2cccc(C3CCN(C(=O)[C@@H]4CCCCN4)CC3)n2)s1 | -21.3%
12 | Cc1ccc(C)c(OCCCC(=O)Nc2ccc(S(=O)(=O)Nc3ncccn3)cc2)c1 | -2.63%
13 | CC(=O)Oc1cccc(N2C(=O)c3ccc(Oc4ccc(N)cc4)cc3C2=O)c1 | -2.02%
14 | Cc1cnc(Nc2cccc(C3CCN(CC(=O)N(C)C4CCCCC4)CC3)n2)s1 | -15.6%
15 | CC(=O)Nc1ccc(S(=O)(=O)Nc2nc(C)cc(C)n2)cc1 | -0.14%
16 | Cn1c(SCC(=O)Nc2ccccn2)nc2ccccc21 | 0.85%
17 | Cc1cnc(Nc2cccc(C3CN(C(=O)CCOc4cccc(F)c4)CCO3)n2)s1 (stereo not drawn) | 19.7%
18 | Cc1cc(C)nc(NS(=O)(=O)c2ccc(NC(=O)CSc3nnnn3-c3ccccc3)cc2)n1 | 1.47%
19 | CC(=O)Nc1ccc(S(=O)(=O)Nc2ncccn2)cc1 | -1.98%
20 | Cn1nccc1/C=C/C(=O)N1CCCC(c2cc3ccccc3c(Nc3nccs3)n2)C1 (stereo not drawn) | -13.3%
21 | COc1cc(NS(=O)(=O)c2ccc(NCc3ccccc3O)cc2)nc(OC)n1 | -0.72%
22 | CC(=O)Nc1ccc(S(=O)(=O)N(Cc2ccccc2)c2ccccn2)cc1 | 21%
23 | COc1ccc(Cl)cc1NC(=O)CSc1nnc2c(n1)[nH]c1ccc(F)cc12 | 5.27%
24 | Cc1csc(Nc2cccc(C3CN(C(=O)CCOc4ccccc4C)CCO3)n2)n1 (stereo not drawn) | 49.2%
25 | O=C(C1CCCCC1)N1CCOC(c2cccc(Nc3ncc(Cc4cccc(Cl)c4)s3)n2)C1 (stereo not drawn) | 13.1%

Row | SMILES | relative growth in counter assay
26 | O=S(=O)(Cc1ccccc1)Nc1ccc(S(=O)(=O)Nc2ncccn2)cc1 | 5.8%
27 | CC(C)c1cnc(Nc2cccc(C3CCN(C(=O)C4CCCCC4)CC3)n2)s1 | 11%
28 | COCC(=O)N1CCC(c2cccc(Nc3nc(C)cs3)n2)CC1 | 14%
29 | O=C(NCc1cnc(Nc2cccc(C3CCN(C(=O)C4CCCCC4)CC3)n2)s1)c1cccc(F)c1 | -9.34%
30 | CC(C)(C)c1ccccc1OCC(=O)Nc1ccc(S(=O)(=O)Nc2ncccn2)cc1 | -1.93%
31 | Cc1cnc(Nc2cccc(C3CCN(C(=O)CCc4nc5ccccc5[nH]4)CC3)n2)s1 | -4.59%
32 | Cc1csc(Nc2cccc(C3CN(C(=O)COc4c(C)cccc4C)CCO3)n2)n1 (stereo not drawn) | 1.27%
33 | CC(=O)Nc1ccc(-c2csc(Nc3ccccn3)n2)cc1 | 15.7%
34 | O=C(/C=C/c1ccccc1)N1CCCC1c1csc(Nc2ccccn2)n1 (stereo not drawn) | -3.28%
35 | O=C(C1CNCCO1)N1CCC(c2cccc(Nc3ncc(-c4ccccc4)s3)n2)CC1 (stereo not drawn) | 1.14%
36 | CCC(C)C(=O)Nc1ccc(S(=O)(=O)Nc2nccc(C)n2)cc1 (stereo not drawn) | -7.22%
37 | Cc1ccc(C(C)(C)C(=O)N2CCCC2c2cccc(Nc3ncc(C)s3)n2)cc1 (stereo not drawn) | -21%
38 | CCCCc1cnc(Nc2cccc(C3CCN(C(=O)C4(C)CCCN4C(=O)OC(C)(C)C)CC3)n2)s1 (stereo not drawn) | 5.27%
39 | O=C(Nc1ccc(S(=O)(=O)Nc2ccccn2)cc1)c1cccc(Cl)c1 | -0.42%
40 | CC(=O)Nc1ccc(-c2csc(Nc3cccc(C)n3)n2)cc1 | 5.34%
41 | Cc1cnc(Nc2cccc(C3CN(C(=O)C4CCCO4)CCO3)n2)s1 (stereo not drawn) | -14.9%
42 | O=C(COc1ccc(F)cc1)N1CCC(c2cccc(Nc3nccs3)n2)CC1 | 6.47%
43 | Cc1nc(Nc2cccc(C3CN(C(=O)c4cn5cccc(C)c5n4)CCO3)n2)sc1C (stereo not drawn) | 2.16%
44 | Cc1csc(Nc2cccc(C3CCCN3C(=O)c3ccc4[nH]c(C(C)C)nc4c3)n2)n1 (stereo not drawn) | 30.5%
45 | Cc1cnc(Nc2cccc(C3CN(C(=O)C4CC4c4ccc(Cl)cc4)CCO3)n2)s1 (stereo not drawn) | 28.7%
46 | CC(C)(C)N1CC(C(=O)Nc2ccc(S(=O)(=O)Nc3ncccn3)cc2)CC1=O (stereo not drawn) | 4.79%
47 | COc1ccc(C(=O)Nc2ccc(S(=O)(=O)Nc3cc(C)nc(C)n3)cc2)cc1 | -14%
48 | NC(=O)CN1CCC(Cc2cccc(Nc3nccs3)n2)CC1 | -23.2%
49 | COCC(C)NC(=O)CN1CCC(c2cccc(Nc3ncc(C)s3)n2)CC1 (stereo not drawn) | -1.08%
50 | Cc1cnc(NC(=O)CN2CCC(c3cccc(Nc4nc(C)c(C)s4)n3)CC2)s1 | 24.2%

Row | SMILES | relative growth in counter assay
51 | Cc1ccnc(NS(=O)(=O)c2ccc(NC(=O)C3c4ccccc4Oc4ccccc43)cc2)n1 | -3.45%
52 | Cc1cc(C)c2[nH]c3nc(SCC(=O)Nc4cccc(Cl)c4C)nnc3c2c1 | -20.1%
53 | Cc1ccc(Oc2ccc3c(c2)C(=O)N(c2ccc(C(N)=O)cc2)C3=O)cc1C | 3.9%
54 | COc1ccc(C(=O)Nc2ccc(S(=O)(=O)Nc3ncccn3)cc2)cc1OC | -2.72%
55 | Cc1csc(Nc2cccc(C3CN(C(=O)CCC4CCCC4)CCO3)n2)n1 (stereo not drawn) | 32.3%
56 | O=C(C1CCCCC1)N1CCOC(c2cccc(Nc3ncc(Cc4ccc(F)cc4)s3)n2)C1 (stereo not drawn) | -1.26%
57 | COc1ccc(C(=O)Nc2ccc(S(=O)(=O)Nc3ccccn3)cc2)cc1OC | 2.76%
58 | COc1ccc2[nH]c3nc(SCC(=O)Nc4cccc(F)c4)nnc3c2c1 | -13.9%
59 | CCC(Oc1ccccc1)C(=O)Nc1ccc(S(=O)(=O)Nc2ncccn2)cc1 (stereo not drawn) | 27.4%
60 | CCC(Oc1ccccc1)C(=O)Nc1ccc(S(=O)(=O)Nc2nc(C)cc(C)n2)cc1 (stereo not drawn) | -3.58%
61 | Cc1cnc(Nc2cccc(CC3CCN(C(=O)C4CCCCC4)CC3)n2)s1 | -6.51%
62 | CC(=O)Nc1ccc(S(=O)(=O)Nc2ccccn2)cc1 | -7.51%
63 | O=C(CN1C(=O)c2ccccc2C1=O)Nc1ccc(S(=O)(=O)Nc2ncccn2)cc1 | -1.34%
64 | Cc1nc(Nc2cccc(C3CCN(C(=O)c4n[nH]c5c4CCCC5)CC3)n2)sc1C | 14%
65 | CCOCCC(=O)Nc1ccc(S(=O)(=O)Nc2ncccn2)cc1 | 3.97%
66 | CC(C)(N)C(=O)N1CCC(c2cccc(Nc3ncc(CC(F)(F)F)s3)n2)CC1 | -21.1%
67 | CC(=O)Nc1ccc(C(=O)Nc2ccc(S(=O)(=O)Nc3nccc(C)n3)cc2)cc1 | -3.58%
68 | O=C(CSc1nnc2c(n1)[nH]c1ccc(Cl)cc12)Nc1ccc(Cl)cc1 | 3.64%
69 | Cc1cnc(Nc2cccc(C3CCN(CC(=O)N4CCC(C)CC4)CC3)n2)s1 | -9.8%
70 | O=C1c2ccc(Oc3ccc(NC(=O)C(F)(F)F)cc3)cc2C(=O)N1c1ccc(O)cc1 | -3.44%
71 | O=C(C1CCCCC1)N1CCOC(c2cccc(Nc3nccs3)n2)C1 (stereo not drawn) | -5.66%
72 | Cc1cnc(Nc2cccc(C3CN(C(=O)c4ccccn4)CCO3)n2)s1 (stereo not drawn) | -7.73%
73 | CC(C)(C)c1ccccc1OCC(=O)Nc1ccc(S(=O)(=O)Nc2ccccn2)cc1 | 4.41%
74 | COC(=O)C(c1cccc(Nc2ncc(C)s2)n1)C1CCN(C(=O)C2(NC(=O)OC(C)(C)C)CCCCC2)CC1 (stereo not drawn) | 9.03%
75 | O=C(C1CCCCC1)N1CCC(c2cccc(Nc3nccs3)n2)CC1 | -10.8%

Row | SMILES | relative growth in counter assay
76 | CCOCC(=O)Nc1ccc(S(=O)(=O)Nc2ncccn2)cc1 | -2.18%
77 | O=[N+]([O-])c1ccc(S(=O)(=O)Nc2ccc(S(=O)(=O)Nc3ncccn3)cc2)cc1 | 0.33%
78 | COCC(C)NC(=O)CN1CCC(c2cccc(Nc3nc(C)c(C)s3)n2)CC1 (stereo not drawn) | 25.6%
79 | Cc1cnc(Nc2cccc(C3CCN(CC(=O)Nc4c(F)cccc4F)CC3)n2)s1 | -16.6%
80 | CCCOc1ccccc1C(=O)Nc1ccc(S(=O)(=O)Nc2nc(C)cc(C)n2)cc1 | 2.83%
81 | CNC(=O)C(c1cccc(Nc2ncc(C)s2)n1)C1CCN(C(=O)c2cccc(Cl)c2F)CC1 (stereo not drawn) | -0.24%
82 | Cc1cc(C)nc(NS(=O)(=O)c2ccc(NC(=O)C(C)C)cc2)n1 | 2.66%
83 | O=C1CCCC/C1=C/Nc1ccc(S(=O)(=O)Nc2cnc3ccccc3n2)cc1 | -1.17%
84 | CN(CC(=O)N1CCOC(c2cccc(Nc3nccs3)n2)C1)Cc1ccccc1F (stereo not drawn) | 0.79%
85 | Cc1ccc(Nc2nc(-c3sc(NC(=O)c4ccccc4)nc3C)cs2)nc1 | 74.3%
86 | O=C(CC(c1ccccc1)c1ccccc1)Nc1ccc(S(=O)(=O)Nc2ncccn2)cc1 | -1.59%
87 | O=S(=O)(Nc1ncccn1)c1ccc(-n2cnnn2)cc1 | -1.47%
88 | COc1cc(NS(=O)(=O)c2ccc(NC(=O)/C=C/C(=O)O)cc2)nc(OC)n1 | 2.31%
89 | CCOc1ccccc1OCC(=O)Nc1ccc(S(=O)(=O)Nc2ncccn2)cc1 | 2.46%
90 | Cc1csc(Nc2cccc(CC3CCN(CC(=O)N(C)C)CC3)n2)n1 | 7.9%
91 | CCN1CC(C(=O)N2CCC(c3cccc(Nc4ncc(C)s4)n3)CC2)CC1=O (stereo not drawn) | -1.29%
92 | Cc1cc(C)c2[nH]c3nc(SCC(=O)Nc4ccc(Cl)cc4)nnc3c2c1 | -17.9%
93 | CC(C)CC(C(=O)Nc1ccc(S(=O)(=O)Nc2ccccn2)cc1)N1C(=O)c2ccccc2C1=O (stereo not drawn) | 0.21%
94 | O=[N+]([O-])c1ccc(S(=O)(=O)Nc2ccccn2)cc1 | -0.83%
95 | Cc1cc(C)nc(NS(=O)(=O)c2ccc(NC(=O)CSc3nc(C)cc(C)n3)cc2)n1 | -6.83%
96 | O=C1CCC(N2C(=O)c3cccc(N4CCC(C(=O)O)CC4)c3C2=O)C(=O)N1 (stereo not drawn) | 3.86%
97 | Cc1ccc(CC(=O)N2CCOC(c3cccc(Nc4nccs4)n3)C2)cc1C (stereo not drawn) | -4.97%
98 | CC(=O)Nc1cccc(-c2csc(Nc3cccc(C)n3)n2)c1 | 5.94%
